# Results from the supplement of paper PMC13380429.
# A number with no mark means an inactive call.
# System: Vero E6 infected with SARS-CoV-2
# Test: inhibition of SARS-CoV-2 cytopathic effect; higher = more antiviral protection, active = above 15
# Settings: 48 h
SMILES,inhibition of SARS-CoV-2 cytopathic effect (1 nM) [%],inhibition of SARS-CoV-2 cytopathic effect (8.33 nM) [%],inhibition of SARS-CoV-2 cytopathic effect (100 nM) [%],inhibition of SARS-CoV-2 cytopathic effect (833.33 nM) [%],inhibition of SARS-CoV-2 cytopathic effect (10000 nM)
CNC(=O)c1cccc2cc(Oc3ccnc4cc(OCC5(N)CC5)c(OC)cc34)ccc12 [lucitanib],0.14,2.44,1.47,2.09,2.58%
CN(C)CCOC(c1ccc(Cl)cc1)c1ccccn1 (stereo not given) [carbinoxamine],1.68,1.53,1.23,1.37,-1.45%
O=C(N[C@H]1CN2CCC1CC2)c1ccc(Cl)cc1,1.35,0.97,1.21,0.86,1.51%
N[C@@H](Cc1cc(CP(=O)(O)O)cc(-c2ccccc2Cl)c1)C(=O)O,8.76,0.31,1.79,1.85,1.74%
Cc1cccc(C(=O)NCN2CCN(c3ccccc3C#N)CC2)c1,-2.23,0.9,-0.16,0.2,0.79%
CN1C(=O)OC(C)(C)C1=O [trimethadione],-3.89,-1.8,-2.46,-3.14,-1.97%
N[C@H]1CC[C@H](N[C@@H]2C[C@H]2c2ccccc2)CC1,-0.96,2.24,1.16,1.11,1.79%
CCN(CC)CC#CCOC(=O)C(O)(c1ccccc1)C1CCCCC1 (stereo not given) [oxybutynin],-1.83,-0.13,-0.11,0.84,8.9%
O=S(=O)(O)CCSSCCS(=O)(=O)O [dimesna],-0.79,0.36,0.65,-1.27,-1.4%
CCN1C(=O)CNc2ncc(-c3ccc(-c4nc[nH]n4)nc3C)nc21,2.11,2.76,2.06,2.77,-4.67%
CC(C)C[C@@H]1NC(=O)[C@@H](C(C)C)NC(=O)[C@@H]2CCCN2C(=O)[C@@H](CC(=O)O)NC(=O)[C@@H](Cc2c[nH]c3ccccc23)NC1=O,-2.63,1.4,-0.29,-0.26,-0.15%
O=C(/C=C/c1ccc(O)c(O)c1)c1ccc(O)cc1O [butein],-0.13,0.3,1.11,2.97,12.1%
CC(C)CCN1c2nc(Nc3cc(F)c(O)c(F)c3)ncc2N(C)C(=O)[C@@H]1C,-1.15,-2.75,-6.09,-0.02,8.71%
C[N+]1(C)[C@@H]2CC[C@H]1C[C@@H](OC(=O)C(O)c1ccccc1)C2 (stereo not given in full) [homatropine-methylbromide],0.79,1.12,0.14,0.62,0.96%
O=c1[nH]cc(F)c(=O)[nH]1 [5-fluorouracil],0.75,1.63,1.29,0.37,1.52%
CN1CCN(CCOc2cc(OC3CCOCC3)c3c(Nc4c(Cl)ccc5c4OCO5)ncnc3c2)CC1 [saracatinib],0.37,-0.91,0.04,-7,-12.3%
CCCCOc1c(C(=O)c2c(F)cc(C)cc2F)c[nH]c2nncc1-2,0.56,-0.26,0.08,-0.55,-3.38%
COc1ccccc1NC(=O)OCC1CCN(C(=O)OC(C)(C)C)CC1,0.55,-0.78,1.48,-0.14,0.81%
O=C(OC[C@H]1O[C@@H](OC(=O)c2cc(O)c(O)c(OC(=O)c3cc(O)c(O)c(O)c3)c2)[C@H](OC(=O)c2cc(O)c(O)c(OC(=O)c3cc(O)c(O)c(O)c3)c2)[C@@H](OC(=O)c2cc(O)c(O)c(OC(=O)c3cc(O)c(O)c(O)c3)c2)[C@@H]1OC(=O)c1cc(O)c(O)c(OC(=O)c2cc(O)c(O)c(O)c2)c1)c1cc(O)c(O)c(OC(=O)c2cc(O)c(O)c(O)c2)c1 [tannic-acid],-0.39,0.91,-0.77,-3.86,-6.77%

SMILES,inhibition of SARS-CoV-2 cytopathic effect (1 nM) [%],inhibition of SARS-CoV-2 cytopathic effect (8.33 nM) [%],inhibition of SARS-CoV-2 cytopathic effect (100 nM) [%],inhibition of SARS-CoV-2 cytopathic effect (833.33 nM) [%],inhibition of SARS-CoV-2 cytopathic effect (10000 nM)
Fc1cc(F)c2c(c1)[C@H]1C=CC[C@H]1C(c1cccnc1)N2 (stereo not given in full) [Golgicide A],-0.89,0.7,-0.27,-0.71,-3.16%
CC1(C)C(/C=C/C=C/C=C/C=C2\N(CCCCS(=O)(=O)O)c3ccc4ccccc4c3C2(C)C)=[N+](CCCCS(=O)(=O)[O-])c2ccc3ccccc3c21 [indocyanine-green],-0.13,1.53,0.85,1.22,0.23%
CN(C)CCCC1(c2ccc(F)cc2)OCc2cc(C#N)ccc21 (stereo not given) [citalopram],-0.29,2.58,1.49,-0.995,-4.99%
O=C/C=C/c1ccccc1 [cinnamaldehyde],1.16,2.28,1.04,3.28,5.38%
CCN(CC)CCCCNc1ncc2cc(-c3cc(OC)cc(OC)c3)c(NC(=O)NC(C)(C)C)nc2n1,-0.74,1.53,-0.45,-4.96,45.1% (active)
CC(NC(C)(C)C)C(=O)c1cccc(Cl)c1 (stereo not given) [bupropion],1.88,2.11,-0.69,-0.93,-2.06%
CN(C)CCCSC(=N)N [dimaprit],0.47,0.92,-0.82,-1.15,2.17%
Cc1ccc2c(=O)c3cccc(CC(=O)O)c3oc2c1C,4.48,0.61,1.92,-1.05,1.59%
CC(C)Cc1ccc([C@@H](C)C(=O)NS(C)(=O)=O)cc1 [reparixin],2.11,3.05,3.66,0.65,4.19%
FC(F)c1nc2ccccc2n1-c1nc(N2CCOCC2)nc(N2CCOCC2)n1,-2.17,-0.7,0.03,-2.96,-6.67%
CN1c2c([nH]c(N)nc2=O)NC[C@@H]1CNc1ccc(C(=O)N[C@@H](CCC(=O)O)C(=O)O)cc1 [metafolin],4.85,2.72,1.95,0.81,2.93%
CN(CC[C@@H](Oc1ccc(-c2ccccc2)cc1)c1ccc(F)cc1)CC(=O)O,0.18,1.55,0.56,0.79,0.89%
CC(C(=O)O)c1cccc(C(=O)c2ccccc2)c1 (stereo not given) [ketoprofen],-0.91,-0.62,-0.91,-0.03,-0.97%
O=C1Nc2ccc(I)cc2C1=Cc1cc(Br)c(O)c(Br)c1,2.36,0.05,1.54,2.76,8.55%
CC(=O)Nc1ccc(S(=O)(=O)Nc2ccc([N+](=O)[O-])cc2)cc1 [sulfanitran],-1.18,-2.16,0.76,0.27,-4.49%
C[C@@H]1NC(=O)[C@@H](N)CNC(=O)[C@H](C2CCNC(=N)N2)NC(=O)/C(=C/NC(N)=O)NC(=O)[C@H](CNC(=O)CC(N)CCCN)NC1=O.N=C1NCC[C@H]([C@@H]2NC(=O)/C(=C/NC(N)=O)NC(=O)[C@H](CNC(=O)C[C@@H](N)CCCN)NC(=O)[C@H](CO)NC(=O)[C@@H](N)CNC2=O)N1 [capreomycin],0.56,-0.28,-1.08,0.24,2.53%
CCOc1ccc(Cc2cc([C@@H]3O[C@H](SC)[C@@H](O)[C@H](O)[C@H]3O)ccc2Cl)cc1 [sotagliflozin],-0.94,-2.52,-1.14,-3.56,-3.65%
O=c1n(CC2CO2)c(=O)n(CC2CO2)c(=O)n1CC1CO1 (stereo not given) [teroxirone],-1.74,-0.65,0.11,0.34,9.05%
NS(=O)(=O)c1cc(C(=O)O)cc(N2CCCC2)c1Oc1ccccc1 [piretanide],3.5,5.18,2.39,-2.57,1%
